# High-throughput results: PubChem, National Center for Advancing Translational Sciences (NCATS)
# Rows were chosen to be rich in hits. Some 9% of all compounds tested hit in one or more screens of this group.
# 12-LOX inh = Primary qHTS assay for inhibitors of human arachidonate 12S-lipoxygenase (ALOX12): Round 2; purified 12hLO, xylenol orange hydroperoxide absorbance; Potency, µM (titrated, usually from 108 µM), inactives show top-dose activity change, negative = inhibition, usual class: inhibitors; Polyunsaturated fatty acid lipoxygenase ALOX12 (Homo sapiens), P18054; actives 1.1% (n = 580,000); AID 1671190, 2021; also: % is scaled to controls: 0 for no effect and ±100 for the full control effect
#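 Purified human 12hLO (150 nM final) in 25 mM Hepes, 0.01% Triton X-100, pH 7.0 was preincubated 15 min at room temperature with compound. Then 40 uM arachidonic acid was added, 30 min. Hydroperoxide was read by Fe-XO absorbance ratio 573/405 nm.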
# BAZ2B inh = qHTS Assay for Inhibitors of BAZ2B; actives 4.4% (n = 360,000); Potency, µM (titrated, usually from 114 µM), without a hit: top-dose activity change, negative = inhibition, most hits filed as inhibitors; AlphaScreen BAZ2B-H3K14Ac peptide displacement; Bromodomain adjacent to zinc finger domain protein 2B (Homo sapiens), Q9UIF8; also: % is scaled to controls: 0 for no effect and ±100 for the full control effect; nearly all actives have a fitted effect of over 60% in size
#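 AlphaScreen luminescence quantifies BAZ2B engagement of H3K14Ac peptide; the protein and biotinylated peptide are both at 50 nM final, buffer PBS pH 7.4 with 0.01% Tween-20, all steps at room temperature.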
# G9a block = qHTS Assay for Inhibitors of Histone Lysine Methyltransferase G9a | Histone-lysine N-methyltransferase EHMT2 (Homo sapiens), Q96KQ7 | G9a H3K9 monomethylation, AlphaScreen, 2 h | Potency, µM (highest dose often 102 µM), for the others: top-dose activity, negative = inhibition, usual class: inhibitors | actives 8.8% (n = 350,000); also: % is scaled to controls: 0 for no effect and ±100 for the full control effect; nearly all actives have a fitted effect of over 75% in size
# Target sequence (Q96KQ7 913-1193 limits assumed): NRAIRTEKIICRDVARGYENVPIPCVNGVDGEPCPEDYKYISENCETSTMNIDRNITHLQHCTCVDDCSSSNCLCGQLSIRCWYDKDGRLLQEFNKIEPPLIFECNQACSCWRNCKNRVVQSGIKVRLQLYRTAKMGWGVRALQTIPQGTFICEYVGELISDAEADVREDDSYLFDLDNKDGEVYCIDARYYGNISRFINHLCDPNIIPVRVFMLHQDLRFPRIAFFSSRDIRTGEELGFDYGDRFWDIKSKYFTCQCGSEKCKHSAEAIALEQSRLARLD
#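 Methyltransferase reactions run at room temperature for 2 h (20 nM enzyme, 500 nM biotin-H3K9 peptide, 20 uM SAM) after a 15 min compound preincubation; product detected by AlphaScreen beads and anti-H3K9me1 antibody.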
# PLK1 PBD inh = qHTS for Inhibitors of PLK1-PDB (polo-like kinase 1 - polo-box domain): Primary Screen; Plk1 PBD binding of FITC phosphopeptide, fluorescence polarization; Potency, µM, without a hit: max response, negative = inhibition, most hits filed as inhibitors; actives 2.8% (n = 360,000); also: series mostly up to about 57 µM; % is scaled to controls: 0 for no effect and ±100 for the full control effect; nearly all actives have a fitted effect of over 65% in size
# JMJD2A Tudor inh = qHTS Assay for Inhibitors of JMJD2A-Tudor Domain | Lysine-specific demethylase 4A (Homo sapiens), O75164 | AlphaScreen JMJD2A-Tudor / H3K4me3 peptide binding | Potency, µM (doses to about 114 µM), for the others: top-dose activity change, negative = inhibition, actives largely listed as inhibitors | actives 4.4% (n = 390,000); also: % is scaled to controls: 0 for no effect and ±100 for the full control effect; nearly all actives have a fitted effect of over 50% in size
# HP1b chromo inh = HTS for Inhibitors of HP1-beta Chromodomain Interactions with Methylated Histone Tails; AID 540317, 2011; Potency, µM (titrated, usually from 114 µM), without a hit: at the highest dose activity change, negative = inhibition, hits mostly inhibitors; AlphaScreen HP1-beta / biotin-H3K9me3 peptide binding; Chromobox protein homolog 1 (Homo sapiens), P83916; actives 0.56% (n = 390,000); also: nearly all actives have a fitted effect of over 70% in size
# Target sequence (P83916 whole entry, looked up): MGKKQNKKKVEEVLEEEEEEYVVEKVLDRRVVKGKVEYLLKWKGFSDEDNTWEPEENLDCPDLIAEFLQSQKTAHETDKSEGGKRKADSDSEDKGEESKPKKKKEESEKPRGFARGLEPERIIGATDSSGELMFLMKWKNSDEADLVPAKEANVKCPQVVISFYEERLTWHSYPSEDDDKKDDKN
#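 Compound inhibition of the preformed complex between 50 nM HP1-beta and 50 nM biotinylated H3K9me3 peptide was read by AlphaScreen. Buffer was PBS pH 7.4 with 0.01% Tween-20. Incubations ran 30 min at room temperature, with 10 ug/mL donor/acceptor beads.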
# * = called active by the depositor; ? = inconclusive; nt = not tested or not shown; [ ] = dose if it differs, or a comment. Calls follow the shape of the dose curve; as a rule, active = well fitted curve in the direction sought with a large enough effect; inconclusive = small, poorly fitted or top-dose-only effect, or another doubt; inactive = no such curve, though single readings can be large; an effect the other way counts as inactive or inconclusive. Potency is read from the fitted curve at half-maximal effect.
SMILES,12-LOX inh,BAZ2B inh,G9a block,PLK1 PBD inh,JMJD2A Tudor inh,HP1b chromo inh
COC(=O)C1=C(C(=O)c2ccc(C)cc2)C(c2ccc(C(C)C)cc2)n2nnnc2N1 (configuration not stated),-4%,nt,nt,nt,nt,nt
CCCc1[nH]n(-c2ccc([N+](=O)[O-])cc2)c(=O)c1C=NCCCn1ccnc1,6%,50µM*,16%[12.7 µM],-17%,-26%,-12%
Cn1c(C(=O)NCCc2ccccc2)cc(=O)n(C)c1=O,3%,-5%,23%[59 µM],24µM*,-12%,-16%
CCOc1ccc(C(CN2CCOCC2)C(C)=O)cc1OC (configuration not stated),32µM*,nt,nt,-17%,nt,nt
Fc1ccc(N/N=C/c2ccc(N3CCOCC3)cc2)c(F)c1,?,?,10µM*,-23%,?,?
N#CC(c1ccccn1)c1ncc(C(F)(F)F)cc1Cl (configuration not stated),-21%,-23%,27%[12.7 µM],-10%,-11%,32%
COc1cc(C)ccc1OCCOc1cc(C)ccc1Cl,16%,?,?,24µM*,-27%[11.4 µM],31%
Cc1ccc(OC(C)C(=O)Nc2ccccc2C(=O)N2CCN(C)CC2)cc1 (configuration not stated),?,-22%,40µM*,-12%,-4%,2%
CC1Sc2ccc(C(=O)N3CCCC(C(F)(F)F)C3)cc2NC1=O (configuration not stated),19%,6%,9%,0%,-13%,32%
Cc1ccccc1OCC(O)Cn1c(SC(C)C)nc2c1c(=O)[nH]c(=O)n2C (configuration not stated),?,-27%,3.5µM*,30µM*,?,-12%
CCCN(CCC(=O)Nc1cc(OC)cc(OC)c1)CC1CC1,?,?,45µM*,-1%,-34%,10%
Cn1c(=O)c2c(nc(Cl)n2Cc2ccc(Cl)cc2)n(C)c1=O,-27%,nt,nt,nt,nt,nt
CCC(C)Nc1nc(N)c([N+](=O)[O-])c(N2CCCCCC2)n1 (configuration not stated),0%,50µM*,-46%,-7%,?,-28%
NC(=S)NNC(=O)c1cccc(Cl)c1,480%,29%,71µM*,-8%,6%,31%
C=CC(=O)Nc1ccc(CN2C(=O)N(c3c(Cl)c(OC)cc(OC)c3Cl)Cc3cnc(NCCCCN(CC)CC)nc32)cc1,nt,nt,nt,-12%,56µM*,?
Cc1cc(OCCN2CCOCC2)c(C)c2c1CC[C@@H]([C@H](C)C(=O)NCc1cccnc1)C2,-7%,nt,nt,nt,nt,nt
CNC(=O)c1[nH]cnc1C(=O)Nc1cccc(OC)c1,0%,50µM*,?,-1%,-26%,16%
O=C(Nc1nc(-c2ccc3c(c2)OCCO3)cs1)C1CCCC1,25%,?,45µM*,-15%,?,20%
O=[N+]([O-])c1ccc(-c2nc(C(Cl)Cl)c3ccccc3n2)cc1,?,?,22µM*,-7%,-8%,24%
Cn1c(=O)c2cc(S(=O)(=O)NC(C(=O)Nc3cccc(F)c3)c3ccccc3)ccc2n(C)c1=O (configuration not stated),10%[57.4 µM],-14%,18µM*,-10%,-13%,44%
CCOP(=O)(O)c1ccccc1OCCOc1ccccc1P(=O)(O)OCC,-14%,?,45µM*,-6%,-17%,81%
CCN(CC(=O)Nc1ccccc1OC)CC(=O)Nc1ccccc1-c1ccccc1,-22%,28µM*,50µM*,-6%,2.2µM*,?
O=C1c2ccccc2C(Nc2ccc(S(=O)(=O)N3CCCCCC3)cc2)N1Cc1ccco1 (configuration not stated),13%,-2%,?,-3%,-29%,47%
CCN(C(C)=O)c1nc(CSc2nnc(NC(C)C)s2)cs1,0%,-34%,-20%[59 µM],-11%,-1%,12%
CCc1cccc(NC(=O)CN2c3ccccc3S(=O)(=O)c3ccccc32)c1,-22%,?,4%[59 µM],nt,-32%,7%
SMILES,12-LOX inh,BAZ2B inh,G9a block,PLK1 PBD inh,JMJD2A Tudor inh,HP1b chromo inh
C=CCn1c(SCc2ccccc2)nnc1-c1cccnc1,-20%,5%,6%[12.7 µM],-8%,-6%,2%
CCOC(=O)c1c(-c2ccc(C)cc2)csc1NC(=O)c1nc(SC(C)C)ncc1Cl,-23%,-7%,13µM*,nt,-17%,-12%
c1ccc2c(c1)NCC1CCCN21 (configuration not stated),?,45µM*,2.2µM*,-24%,50µM*,?
O=C1CSC(=S)N1N=Cc1c[nH]c2ccc(Br)cc12,?,nt,nt,-9%,nt,nt
Cc1cccc(-c2nc(CS(=O)CC(=O)NCc3ccc(Cl)cc3)c(C)o2)c1 (configuration not stated),?,-19%,?,nt,-8%,32%
C#CCOCCOCCOCCNc1nc(N2CCN(C(=O)[C@H]([C@@H](C)CC)n3cc([C@@H](N)Cc4ccc(O)cc4)nn3)CC2)nc(N2CCN(C(=O)[C@H](Cc3cc4ccccc4[nH]3)n3cc([C@@H](N)CC(C)C)nn3)CC2)n1,nt,56µM*,-38%[2.33 µM],-18%,40µM*,-7%
Cc1nccn1CC(=O)O,37%,-1%,-8%,-2%,-1%,46%
CCc1cccc(C)c1NC(=S)NCc1ccccc1,?,-8%,32%[59 µM],-13%,-11%,16%
O=C(c1cc(-c2cccnc2)nc2ccccc12)N1CCCc2ccccc21,-8%,?,18%[59 µM],-13%,-31%,-3%
CC(=O)c1c(C(C)=O)c(C)n(-c2ccc(C(=O)O)cc2)c1C,0%,-36%,-27%,-7%,-28%,6%
CCCN1CCN(S(=O)(=O)c2ccc(-n3cnnn3)cc2)CC1,-1%,-19%,50µM*,-29%,3%,23%
CCOC(=O)CSC1=NC(=O)/C(=C\c2ccc(Cl)cc2)S1,45µM*,-33%,35µM*,0.84µM*,?,14%
Cc1ccc(F)cc1C(=O)N1CCCCC1c1cc(C(=O)NCc2ccccc2)no1 (configuration not stated),?,nt,nt,0%,nt,nt
O=c1ccc2cc3c4c(c2o1)CCCN4CCC3,-2%,15%,?,17µM*,-8%,73%
CC(C)OCCOc1ccc2oc(-c3ccco3)cc(=O)c2c1,?,56µM*,-3%[59 µM],-9%,?,?
CCN(CC)C(=O)C(NC(=O)c1ccc(F)cc1)C1CCN(C(=O)C(C)C)CC1 (configuration not stated),30%,nt,nt,nt,nt,nt
